According to PubChem BioAssay (Tox21):
A number with no mark means an inactive call. Inconclusive results are not listed. Entries that show only a call come without a potency. The source made the active and inactive calls. Unless noted, calls follow the shape of the dose curve; as a rule, active = well fitted curve in the direction sought with a large enough effect in the repeat runs; inconclusive = weak or mixed curves; inactive = no such curve, though single readings can be large; an effect the other way counts as inactive or inconclusive.

Columns and labels:
[1] = qHTS assay to test for compound auto fluorescence at 535 nm (green) in HEK293 cells (AID 720680)
[2] = qHTS assay to test for compound auto fluorescence at 460 nm (blue) in HEK293 cell free culture (AID 720681)
In short: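 Compounds were added to cell-free DMEM with 10% FBS and fluorescence read directly. The blue channel used 405 nm excitation and 460 nm emission, with triamterene as the reference fluorophore.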

[3] = qHTS assay to test for compound auto fluorescence at 535 nm (green) in HEK293 cell free culture (AID 720682)
In short: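 Measurement is a direct plate read of green fluorescence (485 nm in, 535 nm out) after compound addition to serum-supplemented DMEM lacking cells, with fluorescein used to express intensities.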

[4] = qHTS assay to test for compound auto fluorescence at 590 nm (red) in HEK293 cell free culture (AID 720683)
In short: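 Cell-free wells of DMEM with 10% FBS received compound, and intrinsic fluorescence was read at excitation/emission 540/590 nm. Values expressed as equivalence to Rose Bengal sodium.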

[5] = qHTS assay to test for compound auto fluorescence at 590 nm (red) in HepG2 cell free culture (AID 720684)
In short: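 Compound was pinned into wells holding MEM with 10% FBS and no cells, and red fluorescence was read at Ex/Em 540/590 nm. Signal is expressed as auto fluorescence equivalency relative to Rose Bengal sodium.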

[6] = qHTS assay to test for compound auto fluorescence at 460 nm (blue) in HepG2 cell free culture (AID 720685)
In short: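 Compound (23 nL) or DMSO pinned into cell-free MEM with 10% FBS; blue fluorescence read at 405/460 nm excitation/emission, expressed as auto-fluorescence equivalency to triamterene.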

[7] = qHTS assay to test for compound auto fluorescence at 535 nm (green) in HepG2 cell free culture (AID 720686)
[8] = qHTS assay to test for compound auto fluorescence at 460 nm (blue) in HepG2 cells (AID 720687)
In short: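 HepG2 cells in MEM with 10% FBS, attached overnight at 37 C, were exposed to compound or DMSO for 1 hr at 37 C, 5% CO2. Blue fluorescence was read at 405/460 nm, with triamterene as reference fluorophore.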

[9] = target: Glucocorticoid receptor (Homo sapiens) (UniProt P04150); test: qHTS assay to identify small molecule agonists of the glucocorticoid receptor (GR) signaling pathway (AID 720691; active = well fitted activation curve with a large enough effect in the signal ratio in the repeat runs, not every such curve was filed as active; the % refers to the signal ratio)
Sequence of Glucocorticoid receptor (Homo sapiens) (P04150 whole entry, looked up): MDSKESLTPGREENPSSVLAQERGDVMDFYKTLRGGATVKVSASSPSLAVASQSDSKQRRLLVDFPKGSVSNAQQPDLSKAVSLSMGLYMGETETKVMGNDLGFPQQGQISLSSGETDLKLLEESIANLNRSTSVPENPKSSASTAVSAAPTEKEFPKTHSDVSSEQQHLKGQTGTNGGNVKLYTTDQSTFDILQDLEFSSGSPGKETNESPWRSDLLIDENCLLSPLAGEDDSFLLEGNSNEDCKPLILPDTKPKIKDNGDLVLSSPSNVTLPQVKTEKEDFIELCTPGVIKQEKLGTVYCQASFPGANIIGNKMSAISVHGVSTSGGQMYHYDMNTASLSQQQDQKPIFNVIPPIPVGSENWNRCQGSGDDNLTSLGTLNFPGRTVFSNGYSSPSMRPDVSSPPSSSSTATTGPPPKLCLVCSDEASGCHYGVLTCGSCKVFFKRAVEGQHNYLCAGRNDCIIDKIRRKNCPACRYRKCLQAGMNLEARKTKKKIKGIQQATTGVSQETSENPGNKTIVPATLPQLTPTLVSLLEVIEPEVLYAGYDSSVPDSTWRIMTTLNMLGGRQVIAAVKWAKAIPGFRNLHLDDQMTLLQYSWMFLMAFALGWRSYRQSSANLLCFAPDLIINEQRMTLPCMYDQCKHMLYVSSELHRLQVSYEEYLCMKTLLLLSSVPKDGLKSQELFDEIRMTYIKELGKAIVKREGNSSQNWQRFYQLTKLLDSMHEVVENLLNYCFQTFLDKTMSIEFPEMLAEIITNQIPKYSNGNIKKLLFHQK
In short: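 Reporter read-out: fluorescence intensity following 2 h room-temperature LiveBLAzer B/G FRET substrate loading. Prior step: GR-bla HeLa cells held 4 h, then treated 18 h at 37 C.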

[10] = target: Glucocorticoid receptor (Homo sapiens) (UniProt P04150); test: qHTS assay to identify small molecule antagonists of the glucocorticoid receptor (GR) signaling pathway (AID 720692; active = well fitted inhibition curve with a large enough effect in the signal ratio in the repeat runs, not every such curve was filed as active; the % refers to the signal ratio; also: potency is read from the fitted curve at half-maximal effect)
In short: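 Dexamethasone (5 nM final) stimulated a stably integrated GRE-beta-lactamase reporter in HeLa cells during 18 h co-incubation with compounds; signal was quantified as fluorescence intensity of B/G FRET substrate after 2 h.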

[11] = qHTS assay to identify small molecule antagonists of the glucocorticoid receptor (GR) signaling pathway - cell viability counter screen (AID 720693); also: nearly all actives have a fitted effect of over 55% in size
[12] = qHTS assay for identifying genotoxic compounds that show differential cytotoxicity against isogenic chicken DT40 cell lines with known DNA damage response pathways - wild type cell line (AID 743012); also: nearly all actives have a fitted effect of over 60% in size; also: potency is read from the fitted curve at half-maximal effect
In short: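 Using parental DT40 (300 cells/well), compounds delivered in DMSO incubate 40 h at 37 C/5% CO2. CellTiter-Glo reagent then stands 30 min at room temperature, and luminescence gives cell viability.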

[13] = qHTS assay for identifying genotoxic compounds that show differential cytotoxicity against isogenic chicken DT40 cell lines with known DNA damage response pathways - Rev3 mutant cell line (AID 743014); also: nearly all actives have a fitted effect of over 55% in size; also: potency is read from the fitted curve at half-maximal effect
[14] = qHTS assay for identifying genotoxic compounds that show differential cytotoxicity against isogenic chicken DT40 cell lines with known DNA damage response pathways - Rad54/Ku70 mutant cell line (AID 743015); also: nearly all actives have a fitted effect of over 60% in size; also: potency is read from the fitted curve at half-maximal effect
[15] = qHTS assay to identify small molecule antagonists of the androgen receptor (AR) signaling pathway - cell viability counter screen (AID 743033; also: nearly all actives have a fitted effect of over 45% in size)
[16] = qHTS assay to identify small molecule antagonists of the androgen receptor (AR) signaling pathway using the MDA cell line - cell viability counter screen (AID 743041; also: nearly all actives have a fitted effect of over 45% in size)
In short: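 MDA-kb2 AR-luc cells (MMTV-luciferase, AR/GR responsive) treated with compounds plus R1881 agonist for 16 h at 37C. CellTiter-Fluor added at 15.5 h; fluorescence read after 30 min in the same wells.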

[17] = target: Androgen receptor (Homo sapiens) (UniProt P10275); test: qHTS assay to identify small molecule antagonists of the androgen receptor (AR) signaling pathway (AID 743035; active = well fitted inhibition curve with a large enough effect in the signal ratio in the repeat runs, not every such curve was filed as active; the % refers to the signal ratio)
Sequence of Androgen receptor (Homo sapiens) (P10275 whole entry, looked up): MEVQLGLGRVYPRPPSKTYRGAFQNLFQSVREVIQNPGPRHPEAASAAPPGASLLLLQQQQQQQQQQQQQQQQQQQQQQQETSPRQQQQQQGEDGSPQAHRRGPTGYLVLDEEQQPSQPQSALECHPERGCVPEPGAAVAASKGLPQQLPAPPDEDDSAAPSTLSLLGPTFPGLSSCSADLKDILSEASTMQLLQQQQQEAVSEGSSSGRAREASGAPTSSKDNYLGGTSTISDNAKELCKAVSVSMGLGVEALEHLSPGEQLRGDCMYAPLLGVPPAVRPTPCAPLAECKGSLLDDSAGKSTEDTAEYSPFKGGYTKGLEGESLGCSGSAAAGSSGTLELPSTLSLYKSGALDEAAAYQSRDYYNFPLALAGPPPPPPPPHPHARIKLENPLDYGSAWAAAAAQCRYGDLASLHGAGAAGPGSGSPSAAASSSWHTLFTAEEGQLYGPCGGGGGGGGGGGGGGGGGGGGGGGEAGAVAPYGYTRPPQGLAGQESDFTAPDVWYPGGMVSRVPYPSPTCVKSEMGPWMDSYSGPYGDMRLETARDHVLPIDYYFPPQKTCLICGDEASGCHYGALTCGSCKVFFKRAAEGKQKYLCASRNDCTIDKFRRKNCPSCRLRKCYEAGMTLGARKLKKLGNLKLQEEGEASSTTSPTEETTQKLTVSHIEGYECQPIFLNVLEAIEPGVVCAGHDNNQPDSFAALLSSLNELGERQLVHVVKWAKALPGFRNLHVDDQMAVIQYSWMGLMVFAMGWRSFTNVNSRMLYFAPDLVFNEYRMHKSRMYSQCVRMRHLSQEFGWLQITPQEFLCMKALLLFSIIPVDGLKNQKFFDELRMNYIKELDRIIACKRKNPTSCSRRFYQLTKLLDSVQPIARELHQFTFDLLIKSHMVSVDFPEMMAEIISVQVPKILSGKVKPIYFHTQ
In short: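 Using qHTS, AR-UAS-bla GripTite HEK293 cells received compound, then R1881, and were cultured 16 h at 37C/5% CO2 before a 2 h room-temperature LiveBLAzer B/G FRET substrate step and fluorescence measurement.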

[18] = target: Androgen receptor (Homo sapiens) (UniProt P10275); test: qHTS assay to identify small molecule agonists of the androgen receptor (AR) signaling pathway (AID 743036; active = well fitted activation curve with a large enough effect in the signal ratio in the repeat runs, with a control signal flat, not every such curve was filed as active; the % refers to the signal ratio)
In short: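 Beta-lactamase under UAS control, stably integrated in HEK293 GripTite cells, reports receptor activation. After 16 h compound treatment, cells received FRET substrate for 2 h at room temperature before fluorescence reading.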

[19] = target: Androgen receptor (Homo sapiens) (UniProt P10275); test: qHTS assay to identify small molecule agonists of the androgen receptor (AR) signaling pathway using the MDA cell line (AID 743040; also: nearly all actives have a fitted effect of over 20% in size)
In short: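 MDA-kb2 breast carcinoma cells carrying MMTV-luciferase (responsive to AR and GR), plated 5 h then treated 16 h with compounds at 37C, 0% CO2. Read-out was ONE-Glo luminescence after 30 min at room temperature.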

[20] = target: Androgen receptor (Homo sapiens) (UniProt P10275); test: qHTS assay to identify small molecule antagonists of the androgen receptor (AR) signaling pathway using the MDA cell line (AID 743042; also: nearly all actives have a fitted effect of over 55% in size)
In short: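 MDA-kb2 breast carcinoma cells carrying MMTV-luciferase (AR/GR responsive) were co-treated with compounds and the agonist R1881 for 16 h at 37C. Inhibition read as ONE-Glo luminescence; CellTiter-Fluor fluorescence measured in parallel for cytotoxicity.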

Compound: O=C(O)C(O)[C@H](O)[C@@H](O)[C@H](O)[C@H](O)CO (stereo partly drawn)
- outcome [1]: inactive
- Potency [2]: inactive
- outcome [3]: inactive
- outcome [4]: inactive
- outcome [5]: inactive
- Potency [6]: inactive
- outcome [7]: inactive
- Potency [8]: inactive
- Potency [9]: inactive
- Potency [10]: inactive
- outcome [11]: inactive
- Potency [12]: inactive
- Potency [13]: inactive
- Potency [14]: inactive
- outcome [15]: inactive
- Potency [16]: inactive

Compound: c1cc(CN2CCCCC2)cc(OCCCNc2nc3ccccc3s2)c1
- outcome [1]: inactive
- Potency [2]: inactive
- outcome [3]: inactive
- outcome [4]: inactive
- outcome [5]: inactive
- Potency [6]: inactive
- outcome [7]: inactive
- Potency [8]: inactive
- Potency [9]: inactive
- Potency [10]: inactive
- outcome [11]: inactive
- Potency [12]: 13.3 µM (active)
- Potency [13]: 29.8 µM (active)
- Potency [14]: 23.7 µM (active)
- outcome [15]: inactive
- Potency [16]: inactive

Compound: CCOC(=O)[C@H](CCc1ccccc1)N[C@@H](C)C(=O)N1CCC[C@H]1C(=O)O
- outcome [1]: inactive
- Potency [2]: inactive
- outcome [3]: inactive
- outcome [4]: inactive
- outcome [5]: inactive
- Potency [6]: inactive
- outcome [7]: inactive
- Potency [8]: inactive
- Potency [9]: inactive
- Potency [10]: inactive
- outcome [11]: inactive
- Potency [12]: inactive
- Potency [13]: inactive
- Potency [14]: inactive
- outcome [15]: inactive
- Potency [16]: inactive

Compound: O=C(O)Cc1cc(I)c(Oc2cc(I)c(O)c(I)c2)c(I)c1
- outcome [1]: inactive
- Potency [2]: inactive
- outcome [3]: inactive
- outcome [4]: inactive
- outcome [5]: inactive
- Potency [6]: inactive
- outcome [7]: inactive
- Potency [8]: inactive
- Potency [9]: inactive
- Potency [10]: 10.7 µM (active)
- outcome [11]: inactive
- Potency [12]: inactive
- Potency [13]: inactive
- Potency [14]: inactive
- outcome [15]: inactive
- Potency [16]: inactive

Compound: Nc1cc(N)cc(C(=O)O)c1
- outcome [1]: inactive
- Potency [2]: inactive
- outcome [3]: inactive
- outcome [4]: inactive
- outcome [5]: inactive
- Potency [6]: inactive
- outcome [7]: inactive
- Potency [8]: inactive
- Potency [9]: inactive
- Potency [10]: inactive
- outcome [11]: inactive
- Potency [12]: inactive
- Potency [13]: inactive
- Potency [14]: inactive
- outcome [15]: inactive
- Potency [16]: inactive

Compound: NC(N)=NS(=O)(=O)c1ccc(N)cc1
- fluorescence, % of fluorescein [1]: 0.0406% [at 18.6 µM]
- fluorescence, % of fluorescent control [2]: -0.0354% [at 18.6 µM]
- activity change [3]: 0.0753% [at 18.6 µM]
- fluorescence, % of fluorescent control [4]: -0.0082% [at 18.6 µM]
- fluorescence, % of Rose Bengal [5]: 0.343% [at 18.6 µM]
- fluorescence, % of fluorescent control [6]: -0.0031% [at 18.6 µM]
- fluorescence, % of fluorescein control [7]: -0.0207% [at 18.6 µM]
- fluorescence, % of fluorescent control [8]: -0.0417% [at 18.6 µM]
- Potency [9]: inactive
- Potency [10]: inactive
- outcome [11]: inactive
- Potency [12]: inactive
- Potency [13]: inactive
- Potency [14]: inactive
- outcome [15]: inactive
- Potency [17]: inactive
- outcome [18]: inactive
- Potency [19]: inactive
- Potency [16]: inactive
- outcome [20]: inactive

Compound: CC1CCN(CCCC(=O)c2ccc(F)cc2)CC1
- outcome [1]: inactive
- Potency [2]: inactive
- outcome [3]: inactive
- outcome [4]: inactive
- outcome [5]: inactive
- Potency [6]: inactive
- outcome [7]: inactive
- Potency [8]: inactive
- Potency [9]: inactive
- Potency [10]: inactive
- outcome [11]: inactive
- Potency [14]: 7.5 µM (active)
- outcome [15]: inactive
